This passage reports outcome and Potency results from PubChem BioAssay (NCATS).

Test [1] concerns the target Metallo-beta-lactamase type 2 (Klebsiella pneumoniae) (UniProt C7C422). In words: qHTS to identify inhibitors of the New Delhi Metallo-beta-lactamase (NDM): assay validation screen against the NCATS LOPAC Collection (AID 1794843).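 Further: nitrocefin turnover by NDM-1 measured as 485 nm absorbance at plateau; series mostly up to about 38 µM.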 The method, boiled down:
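Nitrocefin hydrolysis (50 uM substrate stock) by NDM-1, 2 nM final, was followed by 485 nm absorbance after compound preincubation; buffer was 50 mM HEPES pH 7.0, 1 uM ZnSO4, 0.01% Tween20.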
Background: In qHTS, concentration-response curves come from the screen itself.

The target in test [2] is Glutathione peroxidase 1 (Homo sapiens) (UniProt P07203). In words: Primary qHTS Assay for Inhibitors of Recombinant Selenoprotein Glutathione Peroxidase 1 (GPX1) (AID 1845191). Further: nearly all actives have a fitted effect of over 65% in size. An outline of the steps:
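NADPH consumption tracked by fluorescence at 340/450 nm between t=0 and t=15 min, room temperature. Final mix: 10 nM GPX1, 100 nM glutathione reductase, 1 mM GSH, 0.5 mM NADPH, 0.5 mM cumene hydroperoxide, 0.01% BSA; 30 min compound–enzyme preincubation.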

Each structure is given as a SMILES string. Inconclusive results are not listed. A call without a number means that no potency is given here. Active and inactive are the calls of the source. The call rests on the fitted dose curve; in most records, active means well fitted curve in the direction sought with a large enough effect; inconclusive means small, poorly fitted or top-dose-only effect, or another doubt; inactive means no such curve, though single readings can be large; an effect the other way counts as inactive or inconclusive.

Sequence of Glutathione peroxidase 1 (Homo sapiens) (P07203 whole entry, looked up): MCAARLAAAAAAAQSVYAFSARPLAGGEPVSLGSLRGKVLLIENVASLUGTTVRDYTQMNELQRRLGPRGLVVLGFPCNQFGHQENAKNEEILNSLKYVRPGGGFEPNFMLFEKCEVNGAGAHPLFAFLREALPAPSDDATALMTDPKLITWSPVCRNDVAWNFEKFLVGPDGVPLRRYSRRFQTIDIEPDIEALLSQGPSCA
Sequence of Metallo-beta-lactamase type 2 (Klebsiella pneumoniae) (C7C422 whole entry, looked up): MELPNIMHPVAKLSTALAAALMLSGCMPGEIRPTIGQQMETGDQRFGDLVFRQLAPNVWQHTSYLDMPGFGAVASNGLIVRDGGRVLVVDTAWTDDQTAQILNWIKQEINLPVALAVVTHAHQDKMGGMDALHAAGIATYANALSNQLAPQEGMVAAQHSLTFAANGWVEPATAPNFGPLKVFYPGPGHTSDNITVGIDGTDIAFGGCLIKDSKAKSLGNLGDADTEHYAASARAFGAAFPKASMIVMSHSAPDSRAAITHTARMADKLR

As to `Cc1cc(C(C)(C)C)cc(C)c1CC1=NCCN1`, the call in test [1] was inactive. For the same molecule, in test [2], the Potency entry was “inactive”.
For the molecule `Clc1ccc2c(c1)C(N1CCNCC1)=Nc1ccccc1O2`, the outcome in test [1] was inactive. In addition, in test [2], the Potency entry was “inactive”.
Take `COc1cc2nc(N(C)CCCNC(=O)C3CCCO3)nc(N)c2cc1OC` (stereo not given): in test [1], the molecule was called inactive. In addition, the Potency result in test [2] is “inactive”.
For `COc1ccc2[nH]cc(CCNC(C)=O)c2c1`, the call in test [1] was inactive. For the same molecule, the Potency result in test [2] is “inactive”.
Take `COc1cc2c(c(OC)c1OC)-c1ccc(OC)c(=O)cc1[C@@H](NC(C)=O)CC2`: the call in test [1] was inactive. For the same molecule, in test [2], the Potency entry is “inactive”.
Consider `CN1CCN(C2=Nc3cc(Cl)ccc3Nc3ccccc32)CC1`, for which the result in test [1] was inactive. For the same molecule, the Potency result in test [2] was “inactive”.
In the case of `CCN1CCCC1CNC(=O)c1cc(S(=O)(=O)CC)c(N)cc1OC` (stereo not given), the outcome in test [1] was inactive. The Potency entry in test [2] is “inactive”.
Regarding `CN1CCC(=C2c3ccccc3C=Cc3ccccc32)CC1`, the molecule was called inactive in test [1]. The Potency result in test [2] was “inactive”.
`Cc1ccc(-c2cc(C(F)(F)F)nn2-c2ccc(S(N)(=O)=O)cc2)cc1`: the molecule was classed as inactive in test [1]. Moreover, the Potency entry in test [2] is “inactive”.
As to `NC(=O)OCC(COC(N)=O)c1ccccc1`, in test [1], the outcome was inactive. Besides, the Potency result in test [2] is “inactive”.
As for `CCOC(=O)c1ncn2c1CN(C)C(=O)c1cc(F)ccc1-2`, the molecule was classed as inactive in test [1]. For the same molecule, the Potency entry in test [2] was “inactive”.
Turning to `CC(C)NCC(O)c1ccc(O)c(O)c1` (stereo not given), the result in test [1] was inactive. For the same molecule, the Potency entry in test [2] is “inactive”.
On to `Nc1c2c(nc3ccccc13)CCCC2`, for which the outcome in test [1] was inactive. Besides, the Potency result in test [2] is “inactive”.
As for `O=C(c1ccc(OCCN2CCCCC2)cc1)c1c(-c2ccc(O)cc2)sc2cc(O)ccc12`, in test [1], the call was inactive. Besides, the Potency entry in test [2] is “inactive”.
As to `Nc1nnc(-c2cccc(Cl)c2Cl)c(N)n1`, in test [1], the molecule was classed as inactive. For the same molecule, the Potency result in test [2] is “inactive”.
For the molecule `CS(=O)(=O)Nc1ccc([N+](=O)[O-])cc1Oc1ccccc1`, the molecule was called inactive in test [1]. Further, the Potency entry in test [2] was “inactive”.
`Cc1cnc(C(=O)NCCc2ccc(S(=O)(=O)NC(=O)NC3CCCCC3)cc2)cn1`: the call in test [1] was inactive. In test [2], the Potency entry is “inactive”.
On to `CC(C(=O)O)c1cccc(C(=O)c2ccccc2)c1` (stereo not given), for which the molecule was classed as inactive in test [1]. Moreover, the Potency entry in test [2] was “inactive”.
Consider `O=c1c(-c2ccc(O)cc2)coc2cc(O)cc(O)c12`, for which the call in test [1] was inactive. The Potency entry in test [2] was “inactive”.
Turning to `CN1CCN(CCCN2c3ccccc3Sc3ccc(Cl)cc32)CC1`, the outcome in test [1] was inactive. Further, the Potency entry in test [2] was “inactive”.
Turning to `N[C@@H](Cc1c[nH]c2ccc(O)cc12)C(=O)O`, the call in test [1] was inactive. For the same molecule, in test [2], the Potency entry is “inactive”.
As to `CCOC(=O)Nc1ccc(NCc2ccc(F)cc2)nc1N`, in test [1], the result was inactive. In test [2], the Potency result was “inactive”.
With `CC[C@@]1(O)C(=O)OCc2c1cc1n(c2=O)Cc2cc3c(CN(C)C)c(O)ccc3nc2-1`, the call in test [1] was inactive. In test [2], the Potency result was “inactive”.
Turning to `O=C(c1ccc(F)cc1)C1CCN(CCn2c(=O)[nH]c3ccccc3c2=O)CC1`, the outcome in test [1] was inactive. In addition, in test [2], the Potency result was “inactive”.
Take `COC(=O)Nc1nc2ccc(C(=O)c3cccs3)cc2[nH]1`: the outcome in test [1] was inactive. In addition, the Potency result in test [2] was “inactive”.
Consider `NCCc1cnc[nH]1`, for which, in test [1], the molecule was classed as inactive. The Potency result in test [2] is “inactive”.
On to `O=C1Cc2cc(CCN3CCN(c4nsc5ccccc45)CC3)c(Cl)cc2N1`, for which, in test [1], the molecule was called inactive. In addition, in test [2], the Potency entry was “inactive”.
As for `CCC1(C)CC(=O)NC1=O` (stereo not given), the call in test [1] was inactive. Also, the Potency result in test [2] was “inactive”.
With `CNCCCC12CCC(c3ccccc31)c1ccccc12`, the outcome in test [1] was inactive. For the same molecule, the Potency entry in test [2] is “inactive”.
Turning to `CN(Cc1cnc2nc(N)nc(N)c2n1)c1ccc(C(=O)N[C@@H](CCC(=O)O)C(=O)O)cc1`, in test [1], the call was inactive. Besides, the Potency entry in test [2] is “inactive”.
`Cc1cc(C(C)(C)C)c(O)c(C)c1CC1=NCCN1`: the molecule was classed as inactive in test [1]. Besides, the Potency result in test [2] is “inactive”.
For the molecule `O=C1N(c2ccccc2)c2ccccc2C1(Cc1ccncc1)Cc1ccncc1`, the molecule was classed as inactive in test [1]. In test [2], the Potency result was “inactive”.
Turning to `Cn1c(=O)c2[nH]cnc2n(C)c1=O`, the Potency result in test [2] is “inactive”.
The same measure, in the same setting: as for `CS(=O)(=O)CCNCc1ccc(-c2ccc3ncnc(Nc4ccc(OCc5cccc(F)c5)c(Cl)c4)c3c2)o1`, the entry is “inactive”.
Still for that read-out and setting: as for `COc1ccc(CCN(C)CCCC(C#N)(c2ccc(OC)c(OC)c2)C(C)C)cc1OC` (stereo not given), the entry is “inactive”.
For `COc1ccc2c(c1)c(CC(=O)O)c(C)n2C(=O)c1ccc(Cl)cc1`, the Potency result in test [2] was “inactive”.
Same read-out and setting: as for `Cc1ccccc1N1C(=O)c2cc(S(N)(=O)=O)c(Cl)cc2NC1C` (stereo not given), the entry is “inactive”.
Take `CC(C)NCC(O)COc1ccc(CCOCC2CC2)cc1` (stereo not given): the molecule was called inactive in test [1]. Moreover, the Potency result in test [2] was “inactive”.
In the case of `CC(COc1ccccc1)N(CCCl)Cc1ccccc1` (stereo not given), the Potency entry in test [2] is “inactive”.
As for `Cn1cnc2c1c(=O)[nH]c(=O)n2C`, the molecule was classed as inactive in test [1]. The Potency entry in test [2] was “inactive”.
For the molecule `Clc1ccccc1C(c1ccccc1)(c1ccccc1)n1ccnc1`, the Potency entry in test [2] was “inactive”.
Consider `CCCNCC(O)COc1ccccc1C(=O)CCc1ccccc1` (stereo not given), for which the molecule was called inactive in test [1]. The Potency entry in test [2] is “inactive”.
`CC1(CN2CCC(n3c(=O)[nH]c4ccccc43)CC2)OCc2ccccc2-n2cccc21` (stereo not given): the Potency result in test [2] was “inactive”.
On the same count and under the same terms, as for `C[C@@H]1CC(=O)NN=C1c1ccc(NN=C(C#N)C#N)cc1`, the entry is “inactive”.
For `COc1ccccc1OCCNCC(O)COc1cccc2[nH]c3ccccc3c12` (stereo not given), in test [1], the result was inactive. Further, the Potency result in test [2] is “inactive”.
Regarding `CC(CCc1ccc(O)cc1)NCCc1ccc(O)c(O)c1` (stereo not given), the call in test [1] was inactive. Also, the Potency result in test [2] is “inactive”.
As for `O=C(C1CCCCC1)N1CC(=O)N2CCc3ccccc3C2C1` (stereo not given), the Potency result in test [2] is “inactive”.
Consider `O=C(Nc1ccc([N+](=O)[O-])cc1Cl)c1cc(Cl)ccc1O`, for which the result in test [1] was inactive. In test [2], the Potency entry is “inactive”.
Consider `CC1COc2c(N3CCN(C)CC3)c(F)cc3c(=O)c(C(=O)O)cn1c23` (stereo not given), for which the molecule was called inactive in test [1]. The Potency result in test [2] is “inactive”.
In the case of `CN(C)c1nc(N(C)C)nc(N(C)C)n1`, the outcome in test [1] was inactive. The Potency result in test [2] was “inactive”.
Take `CN(CCOc1ccc(NS(C)(=O)=O)cc1)CCc1ccc(NS(C)(=O)=O)cc1`: the outcome in test [1] was inactive. Moreover, the Potency entry in test [2] was “inactive”.
For `Clc1ccc2nsnc2c1NC1=NCCN1`, in test [1], the call was inactive. For the same molecule, in test [2], the Potency entry was “inactive”.
As for `C[C@](N)(Cc1ccc(O)c(O)c1)C(=O)O`, the Potency entry in test [2] was “inactive”.
Still for that read-out and setting: the entry for `CC12CC3CC(C)(C1)CC(N)(C3)C2` is “inactive”.
Take `CN1C2CCC1CC(OC(=O)C(CO)c1ccccc1)C2` (stereo not given): in test [1], the molecule was called inactive. In test [2], the Potency entry is “inactive”.
For `CC[N+](CC)(CC)CCOc1cccc(OCC[N+](CC)(CC)CC)c1OCC[N+](CC)(CC)CC`, the call in test [1] was inactive. Moreover, the Potency result in test [2] is “inactive”.
As for `CCOC(=O)C(C)(C)Oc1ccc(Cl)cc1`, the call in test [1] was inactive. For the same molecule, the Potency entry in test [2] is “inactive”.
As for `CCC1(c2ccccc2)C(=O)NCNC1=O`, the Potency result in test [2] was “inactive”.
On the same count and under the same terms, the entry for `CN(C)CCOC(c1ccccc1)c1ccccc1` is “inactive”.
Turning to `COc1ccccc1N1CCN(CC(O)COc2cccc3ccccc23)CC1` (stereo not given), the outcome in test [1] was inactive. Besides, the Potency result in test [2] was “inactive”.
In the case of `COc1nc(C)nc(Cl)c1NC1=NCCN1`, the molecule was called inactive in test [1]. Besides, the Potency result in test [2] was “inactive”.
Turning to `CN1CCC(=C2c3ccccc3CC(=O)c3sccc32)CC1`, the molecule was classed as inactive in test [1]. In addition, in test [2], the Potency result was “inactive”.
